Compounds without any hit were thinned out: in the full panel of roughly 83,000, 20% have a hit.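 Step 1: grow cells in 96-well plates. Step 2: add test compound at a single concentration. Step 3: incubate 48 h. Step 4: record percent growth.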 Activity calls are given as the source filed them. Rule for the calls: active = growth percent below 10; inactive = the rest.
tested on: NCI-H522 lung; assay: NCI-60 one-dose screen, 48 h (100 = growth as untreated, 0 = no growth, -100 = all killed); conditions: 10 µM

Compound | growth
CCCNc1ccc(C2=NCCCN2)cc1 | 94.2% (inactive)
CC1(C)/C(=C\CO)C2CCC1C2 (stereo not drawn) | 88.8% (inactive)
CC(=O)Nc1ccc(NC(C)=O)c2c1C(=O)c1ccccc1C2=O | 89.3% (inactive)
O=C(N/N=C\c1cc(Br)cc(Br)c1O)N/N=C/c1cc(Br)cc(Br)c1O | 22.3% (inactive)
CN(C)c1ccc(C(c2ccc(O)cc2)c2ccc(N(C)C)cc2)cc1 | 81.1% (inactive)
Cc1ccc(Cl)cc1NC(=O)N(C)CCO | -7.39% (active)
O=C1c2ccccc2C(=O)c2c1ccc(C(=O)O)c2[N+](=O)[O-] | 97% (inactive)
COC(=O)Nc1nc2ccc(C(=O)c3ccc(F)cc3)cc2[nH]1 | -52.1% (active)
COc1cc(C(N)=O)cc(OC)c1OC | 102% (inactive)
COc1cc(/C=N\Nc2ccccc2)ccc1OC(=O)c1ccccc1 | 20.6% (inactive)

tested on: A549/ATCC NSCLC; assay: as above; conditions: 10 µM

Compound | growth
COc1ccc(C(C)C=O)cc1 (stereo not drawn) | 105% (inactive)
CCC(=O)Oc1ccc(OC)cc1 | 105% (inactive)
CCOC(=O)C/C(C)=N\O | 95.6% (inactive)
CCCCN(CCCC)CCCO | 106% (inactive)
O=C(Nc1ccccc1C(=O)NCC1CC1)c1cccs1 | 102% (inactive)
O=C(O)c1ccc(S(=O)(=O)O)cc1 | 91.5% (inactive)
CCOC(=O)/C(C#N)=C/c1cccc(C)c1 | 95.5% (inactive)
O=C(Nc1ccccc1)OCCc1ccccc1 | 102% (inactive)
COCCCNC(=O)c1nnn2c1nc(N)c1cc(Cl)ccc12 | 106% (inactive)
NC(CSC(c1ccccc1)(c1ccccc1)c1ccccc1)C(=O)O (stereo not drawn) | 25.7% (inactive)
OCc1cccc2ccccc12 | 108% (inactive)
COc1cc2c(cc1OC)[C@H](C(=O)O)[C@@H](c1ccc(OC(C)C)c(OC)c1)N(C)C2=O | 106% (inactive)
NC(C(=O)O)c1ccc([N+](=O)[O-])cc1 (stereo not drawn) | 109% (inactive)
CCC/C=C(\C)C(C)(C#N)C(=O)OCC (stereo not drawn) | 95.7% (inactive)
COc1cc(/C=C/C(=O)c2ccccc2)cc(OC)c1OC | 89.4% (inactive)
CC1=CC(C)(C)NC(=S)N1c1ccc(S(=O)(=O)O)c2cccc(S(=O)(=O)O)c12 | 106% (inactive)
C=CC(=O)OCCCCCCCC | 99.8% (inactive)
O=[N+]([O-])c1ccc(Cl)c(S(=O)(=O)O)c1 | 102% (inactive)
CN(C)C(C)(C)CC(C)(C)C | 108% (inactive)
N#CC(=Nc1cccc(F)c1)C1=C(O)c2ccccc2C1=O | 95.6% (inactive)
Cc1c(O)cnc2nn(-c3ccccc3)c(=N)n12 | 96.1% (inactive)
O=c1[nH]n(-c2ccccc2)c(=O)cc1Cl | 102% (inactive)
O=C(NCO)c1ccccc1 | 106% (inactive)
COc1cc(CCN=Cc2ccccc2O)c([N+](=O)[O-])cc1OC | 102% (inactive)
CC[N+](C)(CC)CCO | 94.1% (inactive)
COC(=O)CCCCC1=CCC2C(=O)C=C(O)C2C1 (stereo not drawn) | 98.7% (inactive)
CC(C)(C)n1nc(C2CC2)c(Br)c1NC(=O)c1ccccc1F | 93% (inactive)
C=CCNc1nnc(C)s1 | 116% (inactive)
COC(=O)c1ccc(NC(=O)CCl)cc1 | 79.2% (inactive)

tested on: 786-0 renal; assay: as above; conditions: 10 µM

Compound | growth
COc1ccc(C(C)C=O)cc1 (stereo not drawn) | 107% (inactive)
CCCNc1ccc(C2=NCCCN2)cc1 | 88.9% (inactive)
CC1(C)/C(=C\CO)C2CCC1C2 (stereo not drawn) | 101% (inactive)
CCC(=O)Oc1ccc(OC)cc1 | 105% (inactive)
CCOC(=O)C/C(C)=N\O | 96.1% (inactive)
CCCCN(CCCC)CCCO | 109% (inactive)
O=C(Nc1ccccc1C(=O)NCC1CC1)c1cccs1 | 101% (inactive)
CC(=O)Nc1ccc(NC(C)=O)c2c1C(=O)c1ccccc1C2=O | 91% (inactive)
O=C(N/N=C\c1cc(Br)cc(Br)c1O)N/N=C/c1cc(Br)cc(Br)c1O | 46.5% (inactive)
O=C(O)c1ccc(S(=O)(=O)O)cc1 | 89.7% (inactive)
CCOC(=O)/C(C#N)=C/c1cccc(C)c1 | 98.3% (inactive)
O=C(Nc1ccccc1)OCCc1ccccc1 | 97.2% (inactive)
COCCCNC(=O)c1nnn2c1nc(N)c1cc(Cl)ccc12 | 96.6% (inactive)
NC(CSC(c1ccccc1)(c1ccccc1)c1ccccc1)C(=O)O (stereo not drawn) | 49.4% (inactive)
OCc1cccc2ccccc12 | 109% (inactive)
CN(C)c1ccc(C(c2ccc(O)cc2)c2ccc(N(C)C)cc2)cc1 | 105% (inactive)
COc1cc2c(cc1OC)[C@H](C(=O)O)[C@@H](c1ccc(OC(C)C)c(OC)c1)N(C)C2=O | 100% (inactive)
NC(C(=O)O)c1ccc([N+](=O)[O-])cc1 (stereo not drawn) | 109% (inactive)
Cc1ccc(Cl)cc1NC(=O)N(C)CCO | 109% (inactive)
CCC/C=C(\C)C(C)(C#N)C(=O)OCC (stereo not drawn) | 110% (inactive)

Compound | growth
COc1cc(/C=C/C(=O)c2ccccc2)cc(OC)c1OC | 89% (inactive)
O=C1c2ccccc2C(=O)c2c1ccc(C(=O)O)c2[N+](=O)[O-] | 106% (inactive)
CC1=CC(C)(C)NC(=S)N1c1ccc(S(=O)(=O)O)c2cccc(S(=O)(=O)O)c12 | 112% (inactive)
COC(=O)Nc1nc2ccc(C(=O)c3ccc(F)cc3)cc2[nH]1 | 26.4% (inactive)
C=CC(=O)OCCCCCCCC | 104% (inactive)
O=[N+]([O-])c1ccc(Cl)c(S(=O)(=O)O)c1 | 110% (inactive)
CN(C)C(C)(C)CC(C)(C)C | 100% (inactive)
N#CC(=Nc1cccc(F)c1)C1=C(O)c2ccccc2C1=O | 97.5% (inactive)
Cc1c(O)cnc2nn(-c3ccccc3)c(=N)n12 | 102% (inactive)
O=c1[nH]n(-c2ccccc2)c(=O)cc1Cl | 103% (inactive)
O=C(NCO)c1ccccc1 | 108% (inactive)
COc1cc(CCN=Cc2ccccc2O)c([N+](=O)[O-])cc1OC | 92.6% (inactive)
CC[N+](C)(CC)CCO | 99.5% (inactive)
COc1cc(C(N)=O)cc(OC)c1OC | 108% (inactive)
COC(=O)CCCCC1=CCC2C(=O)C=C(O)C2C1 (stereo not drawn) | 99.9% (inactive)
CC(C)(C)n1nc(C2CC2)c(Br)c1NC(=O)c1ccccc1F | 99.6% (inactive)
C=CCNc1nnc(C)s1 | 94.9% (inactive)
COc1cc(/C=N\Nc2ccccc2)ccc1OC(=O)c1ccccc1 | 78.4% (inactive)
COC(=O)c1ccc(NC(=O)CCl)cc1 | 93.5% (inactive)

— PubChem BioAssay (NCI)
